Assay results from PubChem BioAssay (EPA / NIEHS).
Values joined by “and” are separate entries in the source; they are usually repeats but may differ in a detail not shown here. Equal values may be shown once. Results filed as inconclusive are left out. Some structures have more than one record in an assay (separate samples or runs), and their calls can disagree. Active and inactive are the calls of the source. Rule for the calls, unless noted: active = hit-call score of the fitted dose curve at least 0.9, where 1 is the maximum; inactive = score below 0.9.

Columns and labels:
[1] = read-out: Plasminogen activator inhibitor-1 (PAI1), SERPINE1 (gene 5054); experiment: BSK_CASM3C_PAI1: BioMAP Diversity Plus: CASM3C Assay for Plasminogen activator inhibitor-1 (PAI1) Biomarker Activity (AID 2284284); conditions: primary human coronary artery smooth muscle cells;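 note: PAI-1 protein level measured by ELISA 24 h after dosing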
[2] = read-out: Monocyte Chemoattractant Protein-1 (MCP1), CCL2 (gene 6347); experiment: BSK_hDFCGF_MCP1: BioMAP Diversity Plus: hDFCGF Assay for Monocyte Chemoattractant Protein-1 (MCP1) Biomarker Activity (AID 2284285); conditions: primary human foreskin fibroblasts
In short: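 Human foreskin fibroblasts (hDFCGF system) were exposed to compound and secreted MCP-1 was measured by ELISA after 24 hours. Activity was fitted relative to DMSO. Cytotoxicity was checked by SRB total-protein staining in parallel cultures.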

[3] = read-out: Vascular cell adhesion molecule 1 (VCAM1), VCAM1 (gene 7412); experiment: BSK_IMphg_VCAM1: BioMAP Diversity Plus: IMphg Assay for Vascular cell adhesion molecule 1 (VCAM1) Biomarker Activity (AID 2284286); conditions: primary human endothelial cells with macrophages
In short: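 Human venular endothelial cells co-cultured with macrophages; VCAM-1 quantified by ELISA 24 h after dosing, fitted in the positive direction against DMSO. Cytotoxicity was checked in parallel cultures by SRB total-protein staining (0.1% SRB after 10% TCA fixation, 560 nm).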

[4] = read-out: Intercellular Adhesion Molecule 1 (ICAM1), ICAM1 (gene 3383); experiment: BSK_hDFCGF_ICAM1: BioMAP Diversity Plus: hDFCGF Assay for Intercellular Adhesion Molecule 1 (ICAM1) Biomarker Activity (AID 2284287); conditions: primary human foreskin fibroblasts
In short: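 Primary human foreskin fibroblasts (hDFCGF system) dosed with chemical; ICAM-1 quantified by ELISA at 24 h relative to DMSO. Parallel SRB total-protein staining to assess overt cytotoxicity.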

[5] = read-out: CD40, CD40 (gene 958); experiment: BSK_IMphg_CD40: BioMAP Diversity Plus: IMphg Assay for CD40 Biomarker Activity (AID 2284288); conditions: primary human endothelial cells with macrophages
In short: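 Venular endothelial cells co-cultured with macrophages (human primary), CD40 measured by ELISA 24 h after dosing. Positive-direction fit vs DMSO baseline; cytotoxicity tracked by SRB total-protein staining in parallel cultures.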

[6] = read-out: TIMP metallopeptidase inhibitor 2 (TIMP2), TIMP2 (gene 7077); experiment: BSK_hDFCGF_TIMP2: BioMAP Diversity Plus: hDFCGF Assay for TIMP metallopeptidase inhibitor 2 (TIMP2) Biomarker Activity (AID 2284289); conditions: primary human foreskin fibroblasts
In short: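 Primary human foreskin fibroblasts in the hDFCGF system, dosed for 24 h; TIMP-2 level measured by ELISA, fitted in the positive direction against DMSO; cytotoxicity checked in parallel by sulforhodamine B total protein staining.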

[7] = read-out: Interleukin-1 alpha (IL1a), IL1A (gene 3552); experiment: BSK_IMphg_IL1a: BioMAP Diversity Plus: IMphg Assay for Interleukin-1 alpha (IL1a) Biomarker Activity (AID 2284290); conditions: primary human endothelial cells with macrophages
In short: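 Human venular endothelial cells co-cultured with macrophages, IMphg system. IL-1α is measured by ELISA 24 h after dosing and fitted in the positive direction against DMSO. Cytotoxicity is assessed by SRB staining of parallel cultures.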

[8] = read-out: E-selectin (Homo sapiens) (UniProt P16581); experiment: BSK_IMphg_ESelectin: BioMAP Diversity Plus: IMphg Assay for Eselectin Biomarker Activity (AID 2284291); conditions: primary human endothelial cells with macrophages
In short: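 Human venular endothelial cell–macrophage co-culture, E-selectin measured by ELISA 24 h after chemical dosing. Signal fitted in the positive direction against DMSO as negative control and baseline.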

[9] = read-out: Macrophage colony-stimulating factor (MCSF), CSF1 (gene 1435); experiment: BSK_IMphg_MCSF: BioMAP Diversity Plus: IMphg Assay for Macrophage colony-stimulating factor (MCSF) Biomarker Activity (AID 2284293); conditions: primary human endothelial cells with macrophages
In short: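 Co-culture of human venular endothelial cells and macrophages, 24 hours of chemical exposure. M-CSF quantified by ELISA, with parallel SRB total-protein staining for cytotoxicity; activity fitted relative to DMSO.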

[10] = read-out: Interleukin-10 (IL10), IL10 (gene 3586); experiment: BSK_IMphg_IL10: BioMAP Diversity Plus: IMphg Assay for Interleukin-10 (IL10) Biomarker Activity (AID 2284294); conditions: primary human endothelial cells with macrophages
In short: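 Human venular endothelial cells cocultured with macrophages, dosed 24 h; IL-10 measured by ELISA, activity relative to DMSO. Cytotoxicity assessed in parallel cultures by sulforhodamine B total-protein staining.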

[11] = BSK_IMphg_SRB.Mphg: Macrophage Viability Assessment in the BioMAP Diversity Plus: IMphg Assay (AID 2284295); conditions: primary human endothelial cells with macrophages
In short: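 Venular endothelial cells co-cultured with macrophages, read 24 h after dosing. Total protein measured by 0.1% SRB staining after 10% TCA fixation, absorbance at 560 nm. Fitted in positive direction against DMSO baseline.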

[12] = read-out: Thrombomodulin, THBD (gene 7056); experiment: BSK_LPS_Thrombomodulin: BioMAP Diversity Plus: LPS Assay for Thrombomodulin Biomarker Activity (AID 2284296); conditions: primary human HUVEC with PBMC
In short: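 Human umbilical vein endothelial cells co-cultured with PBMC and stimulated with LPS; cell-surface thrombomodulin measured by ELISA 24 hours after compound. Gain or loss versus DMSO; cytotoxicity checked by SRB staining in parallel cultures.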

[13] = read-out: CD69, CD69 (gene 969); experiment: BSK_LPS_CD69: BioMAP Diversity Plus: LPS Assay for CD69 Biomarker Activity (AID 2284303); conditions: primary human HUVEC with PBMC
In short: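 Human umbilical vein endothelial cells co-cultured with PBMC under LPS stimulation, chemical exposure 24 h; cell-surface CD69 measured by ELISA and fitted in the positive direction versus DMSO.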

[14] = IUF_NPC2c_oligodendrocyte_migration_120hr: Leibniz Research Institute for Environmental Medicine (IUF) 120-hour Neural Progenitor Cell Migration Assay for Oligodendrocyte Migration (NPC2c) (AID 2284297);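 note: O4-positive oligodendrocyte migration distance divided by radial glia migration distance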
In short: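 Exposure runs 5 days from differentiation onset at 37C, seven concentrations plus solvent control, DMSO at most 0.1%, applied to primary hNPC spheres on laminin. After fixation, O4 immunostaining gives oligodendrocyte distance from the sphere core, relative to radial glia migration.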

[15] = IUF_NPC2a_radial_glia_migration_120hr: Leibniz Research Institute for Environmental Medicine (IUF) 120-hour Neural Progenitor Cell Migration Assay for Radial Glia Migration (NPC2a) (AID 2284298)
In short: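 Migration distance in um, sphere core edge to migration-area edge, derived by nuclei-density algorithm from Hoechst images after 120 h compound exposure. Primary hNPC spheres differentiated on poly-D-lysine/laminin in N2 medium, 37C; medium half-replaced day 3.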

[16] = IUF_NPC2a_radial_glia_migration_72hr: Leibniz Research Institute for Environmental Medicine (IUF) 72-hour Neural Progenitor Cell Migration Assay for Radial Glia Migration (NPC2a) (AID 2284299)
In short: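 Primary hNPC spheres, fetal brain GW 16-19, on PDL/laminin; DMEM/F12 3:1 + 1% N2. Compound dosed day 0, 7 conc. + SC, half-medium refresh day 3. 72 h brightfield, migration distance core-to-front (um), 4 directions averaged.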

[17] = IUF_NPC2b_neuronal_migration_120hr: Leibniz Research Institute for Environmental Medicine (IUF) 120-hour Neural Progenitor Cell Migration Assay for Neuron Migration (NPC2b) (AID 2284300)
In short: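 TUBB3-positive neurons are imaged after 120 h of differentiation, and their mean distance from the sphere edge is normalised to radial glia migration. Single 0.3 mm fetal hNPC spheres on poly-D-lysine/laminin received 7 compound concentrations, ≤0.1% DMSO, refreshed at day 3.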

[18] = IUF_NPC3_neuronal_differentiation_120hr: Leibniz Research Institute for Environmental Medicine (IUF) 120-hour Neuronal Differentiation Assay (NPC3) (AID 2284301)
In short: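 Single 0.3 mm neurospheres from human fetal cortex were plated in differentiation medium containing test compound. Medium was half-replaced on day 3. After 120 h cells were fixed, immunostained and imaged, and neuronal fraction was scored against DMSO control.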

[19] = IUF_NPC4_neurite_length_120hr: Leibniz Research Institute for Environmental Medicine (IUF) 120-hour Neuronal Morphology Assay for Neurite Length (NPC4) (AID 2284302)
In short: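 Read-out is mean neurite length in µm of TUBB3-positive neurons, skeletonized from high-content fluorescence images after 120 h. Single 0.3 mm primary human neural progenitor spheres differentiated on poly-D-lysine/laminin under continuous compound exposure; DMSO was baseline.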

[20] = IUF_NPC5_oligodendrocyte_differentiation_120hr: Leibniz Research Institute for Environmental Medicine (IUF) 120-hour Oligodendrocyte Differentiation Assay (NPC5) (AID 2284304; active = hit-call score of the fitted dose curve at least 0.9, where 1 is the maximum;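 note: primary human fetal neural progenitor spheres plated to migrate and differentiate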)
In short: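 Oligodendrocyte differentiation scored as O4-positive cells, found by CNN image analysis, as percent of Hoechst-stained nuclei in the migration area. Scoring followed 5 days of exposure of plated hNPC neurospheres differentiating in DMEM/F12 N2 medium at 37C, with compound refreshed at day 3.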

Measured: AC50

E-selectin (Homo sapiens), sequence (P16581 whole entry, looked up): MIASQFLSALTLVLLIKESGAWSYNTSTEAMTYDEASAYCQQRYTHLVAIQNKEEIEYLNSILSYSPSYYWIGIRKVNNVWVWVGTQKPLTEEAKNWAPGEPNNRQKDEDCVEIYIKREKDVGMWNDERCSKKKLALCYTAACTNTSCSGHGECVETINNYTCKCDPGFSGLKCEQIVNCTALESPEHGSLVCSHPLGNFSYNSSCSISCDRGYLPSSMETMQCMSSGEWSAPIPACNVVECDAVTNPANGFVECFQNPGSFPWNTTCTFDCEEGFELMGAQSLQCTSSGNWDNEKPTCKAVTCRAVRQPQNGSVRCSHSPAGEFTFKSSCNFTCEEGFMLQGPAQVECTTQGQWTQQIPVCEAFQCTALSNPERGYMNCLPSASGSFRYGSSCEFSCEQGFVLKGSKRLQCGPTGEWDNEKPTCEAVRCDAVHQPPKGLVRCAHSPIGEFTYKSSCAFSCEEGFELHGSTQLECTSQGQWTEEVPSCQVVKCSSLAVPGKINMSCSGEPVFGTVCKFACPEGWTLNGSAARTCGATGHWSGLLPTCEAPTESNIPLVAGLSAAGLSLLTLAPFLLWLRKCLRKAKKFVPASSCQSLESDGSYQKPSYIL

O=C(O)C=CC(F)(C(F)(F)F)C(F)(F)F
inactive: [1] | [2] | [3] | [4] | [5] | [6] | [7] | [8] | [9] | [10] | [11] | [12] | [13]

O=S1(=O)OCC2C(CO1)C1(Cl)C(Cl)=C(Cl)C2(Cl)C1(Cl)Cl (configuration not stated)
active: [20] 0.403 µM
inactive: [14] | [15] | [16] | [17] | [18] | [19]

COC(=O)C(F)(F)C(F)(F)OC(F)(C(F)(F)F)C(F)(F)OC(F)=C(F)F (configuration not stated)
inactive: [1] | [2] | [3] | [4] | [5] | [6] | [7] | [8] | [9] | [10] | [11] | [12] | [13]

O=P(Oc1ccccc1)(Oc1ccccc1)Oc1ccccc1
active: [15] 11 µM
inactive: [14] | [16] | [17] | [18] | [19] | [20]

OCC(F)(F)OC(F)(F)C(F)(F)OC(F)(F)CO
active: [7] 334 nM
inactive: [1] | [2] | [3] | [4] | [5] | [6] | [7] | [8] | [9] | [10] | [11] | [12] | [13]

O=C(O)C(F)(OC(F)(F)C(F)(F)C(F)(F)F)C(F)(F)F (configuration not stated)
inactive: [1] | [2] | [3] | [4] | [5] | [6] | [7] | [8] | [9] | [10] | [11] | [12] | [14] | [15] | [16] | [17] | [18] | [13] | [20]
active: [7] 220 nM | [9] 220 nM | [10] 673 nM and 652 nM | [11] 30 µM | [19] 0.342 µM

COP(=O)(CCC(=O)NCO)OC
active: [13] 0.15 µM
inactive: [1] | [2] | [4] | [6] | [12] | [13]

O=C(O)C(F)(F)OC(F)(F)C(F)(F)OC(F)(F)F
inactive: [1] | [2] | [3] | [4] | [5] | [6] | [7] | [8] | [9] | [10] | [11] | [12] | [13]
active: [11] 11.3 µM

CCOc1ccc(C(C)(C)COCc2cccc(Oc3ccccc3)c2)cc1
inactive: [14] | [15] | [16] | [17] | [18] | [19] | [20]

CCCCC(CC)COP(=O)(Oc1ccccc1)Oc1ccccc1 (configuration not stated)
inactive: [14] | [15] | [16] | [17] | [18] | [19] | [20]

O=S(=O)(F)C(F)(F)C(F)(F)C(F)(F)C(F)(F)C(F)(F)C(F)(F)C(F)(F)C(F)(F)F
inactive: [1] | [2] | [3] | [4] | [5] | [6] | [7] | [8] | [9] | [10] | [11] | [12] | [13]

OCC(F)(F)OC(F)(F)C(F)(F)OC(F)(F)C(F)(F)OC(F)(F)F
inactive: [1] | [2] | [3] | [4] | [6] | [12] | [13]
active: [3] 47.7 µM | [4] 19.2 µM | [5] 7.58 µM and 49.2 µM | [7] 26.6 µM and 47.5 µM | [8] 38.6 µM and 44.3 µM | [9] 43 µM and 18.8 µM | [10] 45.9 µM and 42.6 µM | [11] 21 µM and 15.3 µM | [13] 6.46 µM
